NadD inh = blocks S. aureus nicotinate mononucleotide adenylyltransferase; purified NadD enzyme, colorimetric absorbance read-out; inhibition, % at 20 µM; actives 0.78% (n = 360,000); in the data active = inhibition above about 26%
GRIN3A LBD mod = modulators (binders) of human NR3A ligand-binding domain; actives 2.5% (n = 340,000); NR3A LBD differential scanning fluorimetry, Tm shift; 0% = protein alone, 100% = glycine-bound protein; Tm shift relative to glycine control, % at 25 µM;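 active = melting temperature shift of at least 10% of the positive control shift, at one fixed dose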
rCAG RNA binder = binds r(CAG) RNA repeats. AID 651821. actives 1.3% (n = 370,000). inhibition, % at 3 µM. r(CAG) RNA repeat, TO-PRO-1 dye displacement fluorescence;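 active = inhibition above the plate cutoff, the mean of all test compounds on that plate plus 3 SD, cut at about 35% in these data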;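 note: higher means more dye released from RNA so lower well fluorescence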
FAS TE block = blocks the thioesterase domain of human fatty acid synthase; recombinant FAS-TE, OMFH fluorogenic substrate, fluorescence endpoint; inhibition, % at 15 µM; actives 0.67% (n = 360,000); AID 602261;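 active = compounds whose normalised, plate-corrected inhibition of enzyme fluorescence in the single-dose primary screen is 50% or more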
Target sequence (P49327 whole entry, looked up, the tested form may be a part): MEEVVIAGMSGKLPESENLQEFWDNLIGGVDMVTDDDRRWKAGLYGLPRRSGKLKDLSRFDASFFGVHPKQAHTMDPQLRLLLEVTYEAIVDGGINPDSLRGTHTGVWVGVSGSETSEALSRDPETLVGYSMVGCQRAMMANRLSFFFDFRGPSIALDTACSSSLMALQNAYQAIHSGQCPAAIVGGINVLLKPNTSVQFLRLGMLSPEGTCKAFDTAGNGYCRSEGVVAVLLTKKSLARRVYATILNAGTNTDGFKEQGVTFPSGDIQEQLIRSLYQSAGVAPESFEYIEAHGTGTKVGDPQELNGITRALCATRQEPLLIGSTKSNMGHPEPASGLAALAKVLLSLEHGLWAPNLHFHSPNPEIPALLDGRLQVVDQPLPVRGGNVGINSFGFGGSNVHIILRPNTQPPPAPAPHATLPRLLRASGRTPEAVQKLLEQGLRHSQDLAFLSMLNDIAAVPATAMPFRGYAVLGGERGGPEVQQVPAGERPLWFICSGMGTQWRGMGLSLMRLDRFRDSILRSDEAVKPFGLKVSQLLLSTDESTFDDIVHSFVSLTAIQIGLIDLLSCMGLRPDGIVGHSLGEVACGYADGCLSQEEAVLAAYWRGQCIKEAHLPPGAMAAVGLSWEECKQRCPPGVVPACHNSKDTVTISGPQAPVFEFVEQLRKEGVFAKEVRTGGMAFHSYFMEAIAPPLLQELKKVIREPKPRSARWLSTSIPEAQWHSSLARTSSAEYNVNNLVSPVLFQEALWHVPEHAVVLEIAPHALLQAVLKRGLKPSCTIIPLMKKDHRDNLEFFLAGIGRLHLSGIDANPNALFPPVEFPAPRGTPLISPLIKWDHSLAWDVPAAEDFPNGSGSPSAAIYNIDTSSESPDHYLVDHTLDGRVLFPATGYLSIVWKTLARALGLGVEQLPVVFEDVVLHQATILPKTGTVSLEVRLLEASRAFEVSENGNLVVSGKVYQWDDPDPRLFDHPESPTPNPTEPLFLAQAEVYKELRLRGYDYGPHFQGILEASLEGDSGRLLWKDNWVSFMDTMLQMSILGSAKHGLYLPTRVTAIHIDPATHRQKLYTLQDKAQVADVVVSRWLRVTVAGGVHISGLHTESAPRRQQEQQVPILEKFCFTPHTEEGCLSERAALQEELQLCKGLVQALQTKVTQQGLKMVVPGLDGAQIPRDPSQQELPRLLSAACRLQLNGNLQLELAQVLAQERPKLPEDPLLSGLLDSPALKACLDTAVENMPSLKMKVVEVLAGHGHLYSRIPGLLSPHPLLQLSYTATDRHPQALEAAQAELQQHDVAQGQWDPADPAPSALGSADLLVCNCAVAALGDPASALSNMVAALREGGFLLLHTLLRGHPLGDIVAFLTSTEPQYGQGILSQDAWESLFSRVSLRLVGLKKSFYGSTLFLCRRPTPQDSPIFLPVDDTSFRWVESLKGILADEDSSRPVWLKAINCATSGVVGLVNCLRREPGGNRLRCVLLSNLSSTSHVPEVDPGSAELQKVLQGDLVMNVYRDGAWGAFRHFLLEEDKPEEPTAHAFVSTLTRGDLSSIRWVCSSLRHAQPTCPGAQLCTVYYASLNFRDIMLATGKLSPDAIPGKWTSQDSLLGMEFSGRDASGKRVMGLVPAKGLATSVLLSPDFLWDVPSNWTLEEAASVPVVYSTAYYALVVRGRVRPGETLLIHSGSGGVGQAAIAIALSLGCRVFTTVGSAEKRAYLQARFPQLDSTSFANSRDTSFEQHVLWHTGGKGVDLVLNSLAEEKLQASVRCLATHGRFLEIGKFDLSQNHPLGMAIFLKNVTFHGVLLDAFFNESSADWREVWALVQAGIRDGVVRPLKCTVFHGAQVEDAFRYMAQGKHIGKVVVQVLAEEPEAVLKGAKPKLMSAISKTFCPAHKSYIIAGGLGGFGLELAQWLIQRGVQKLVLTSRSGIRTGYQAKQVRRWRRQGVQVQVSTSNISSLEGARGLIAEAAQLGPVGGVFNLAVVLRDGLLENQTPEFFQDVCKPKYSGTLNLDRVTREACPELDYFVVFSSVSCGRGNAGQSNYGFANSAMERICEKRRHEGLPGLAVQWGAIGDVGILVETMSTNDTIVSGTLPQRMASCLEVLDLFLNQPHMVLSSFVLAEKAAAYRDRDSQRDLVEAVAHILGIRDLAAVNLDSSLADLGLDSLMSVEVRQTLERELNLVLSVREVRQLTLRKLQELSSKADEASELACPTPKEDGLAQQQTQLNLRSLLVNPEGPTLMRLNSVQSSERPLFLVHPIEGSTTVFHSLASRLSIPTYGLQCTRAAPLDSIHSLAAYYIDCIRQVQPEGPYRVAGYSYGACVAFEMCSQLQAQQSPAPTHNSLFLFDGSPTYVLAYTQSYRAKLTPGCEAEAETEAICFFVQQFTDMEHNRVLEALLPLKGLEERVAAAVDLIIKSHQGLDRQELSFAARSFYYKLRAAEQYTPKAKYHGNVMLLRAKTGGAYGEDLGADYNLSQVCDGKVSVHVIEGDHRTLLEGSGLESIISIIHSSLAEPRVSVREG
rCAG binder conf = r(CAG) RNA repeat binding, confirmation; shares compounds with rCAG RNA binder; TO-PRO-1 dye displacement fluorescence; inhibition, % at 3 µM; actives 70% (n = 4,300); AID 652065;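 active = inhibition above a per-plate cutoff, the mean inhibition of sample wells plus 3 SD, cut at about 35% in these data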;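 note: loss of TO-PRO-1 fluorescence as compound displaces dye from 1x1 AA loop RNA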
DNA CAG counter = DNA CAG dye complex inhibition counter-screen. actives 94% (n = 4,300). d(CAG) DNA oligo TO-PRO-1 dye displacement, fluorescence. AID 652068. inhibition, % at 3 µM. shares compounds with rCAG RNA binder;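 active = inhibition above its plate's cutoff, the mean test-well inhibition plus 3 SD, cut at about 4.8% in these data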;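 note: hits displace the dye from DNA and so lower well fluorescence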
DNA CAG DR = disrupts DNA CAG TO-PRO-1 complex in dose response; shares compounds with rCAG RNA binder; IC50, µM; DNA CAG/GTC duplex TO-PRO-1 dye displacement fluorescence; actives 20% (n = 250); in the data active = IC50 below about 10 µM
Each line names hits and unclear results; the compound was inactive in the other large screens (follow-up assays come after a bar, where shown). Only some compounds are listed: those with a hit (about 4.3% of all), similar ones and a draw of the others.

COc1ccc2nc(N3CCCCC3)c(C#N)cc2c1	none
COc1cc(NS(=O)(=O)c2ccc(N/C=C\C(=O)c3ccc(OC)c(OC)c3)cc2)nc(OC)n1	rCAG RNA binder 34.8 | rCAG binder conf 45.7 | DNA CAG counter 13.9
COc1ccc(NC(=O)Nc2nnc(CC(=O)Nc3ccccc3)s2)cc1	rCAG RNA binder 42 | rCAG binder conf inactive | DNA CAG counter 15
O=C(COc1ccc(Cl)cc1Cl)Nc1ccc(Cl)cn1	none
COC(=O)[C@]12C[C@H](CC(=O)NCCC(C)C)C(=O)N(Cc3cccc4ccccc34)C1=C[C@H](C(C)(C)C)O[C@@H]2C	none (no result: NadD inh, GRIN3A LBD mod, FAS TE block)
COc1cc(/C=C2\SC(=O)N(CC(=O)Nc3cccc(C)c3)C2=O)ccc1OC(C)C(=O)O (configuration not stated)	rCAG RNA binder 54 | rCAG binder conf 44 | DNA CAG counter 14
N#CCSc1n[nH]c2nc3c(c(=O)n12)C1(CCCC1)Cc1ccccc1-3	rCAG RNA binder 50.0 | rCAG binder conf 55.1 | DNA CAG counter 18.2 | DNA CAG DR inactive
Cn1c(C(=O)N2CCN(c3nc4ccccc4s3)CC2)cc2sccc21	none
CC(C)C[C@@H](CO)N1Cc2nnn(Cc3ccccc3)c2-c2ccccc2S1(=O)=O	none (no result: NadD inh, GRIN3A LBD mod, FAS TE block)
Cc1csc(NC(=O)COCC(=O)O)c1-c1nc2ccccc2s1	rCAG RNA binder 55.5 | rCAG binder conf 43.2 | DNA CAG counter 9.7
O=C(/C=C/c1ccco1)Nc1cccc(C(=O)Nc2ccccc2C(=O)O)c1	rCAG RNA binder 67.3 | rCAG binder conf 81.7 | DNA CAG counter 49.1
COc1ccccc1NC(=O)c1ccc(NS(=O)(=O)c2ccc(F)c(F)c2F)cc1	rCAG RNA binder 44 | rCAG binder conf inactive | DNA CAG counter 6.1
CCCCOCCCNC(=O)C[C@H]1C[C@@]2(C(=O)OC)C(=C[C@H](COCc3ccccc3)O[C@@H]2C)N(Cc2ccco2)C1=O	none (no result: NadD inh, GRIN3A LBD mod, FAS TE block)
CC(=O)C1C(=O)c2c(cccc2[N+](=O)[O-])C1=Nc1ccc(S(N)(=O)=O)cc1 (configuration not stated)	rCAG RNA binder 37.7 | rCAG binder conf inactive | DNA CAG counter 13.4
CC(C)CCNc1nc2ccccc2nc1NS(=O)(=O)c1cccs1	rCAG RNA binder 56 | rCAG binder conf inactive | DNA CAG counter 5.5
Cc1ccc(SCC(=O)N2CCOCC2)cc1	rCAG RNA binder 40.4 | rCAG binder conf inactive | DNA CAG counter inactive
O=C(O)c1cccc(NC(=S)NC(=O)C(c2ccccc2)c2ccccc2)c1	rCAG RNA binder 45.2 | rCAG binder conf inactive | DNA CAG counter 9.3
O=C(C(=O)N1CCC(CNC(=O)c2ccccc2F)CC1)c1cc2ccccc2o1	none (no result: NadD inh, GRIN3A LBD mod, FAS TE block)
O=C(CSc1nc2ccccc2nc1N1CCCCC1)N1CCN(C(c2ccccc2)c2ccc(Cl)cc2)CC1 (configuration not stated)	none (no result: NadD inh, GRIN3A LBD mod, FAS TE block)
c1ccn(-c2ccc(-c3noc(CCc4ccncc4)n3)cc2)c1	none (no result: NadD inh, GRIN3A LBD mod, FAS TE block)
Cc1ccc(S(=O)(=O)N2[C@@H](c3ccc(F)cc3)C(C(=O)O)=CC[C@H]2c2ccc(Cl)cc2)cc1	rCAG RNA binder 78 | rCAG binder conf 69 | DNA CAG counter 31
CCOC(=O)N1CCN(C(=O)C[C@H]2C[C@@]3(C(=O)OC)C(=C[C@H](COCc4ccccc4)O[C@@H]3C)N(CCc3ccc(OC)c(OC)c3)C2=O)CC1	none (no result: NadD inh, GRIN3A LBD mod, FAS TE block)
CC1(C(=O)NS(=O)(=O)c2cccc(C#N)c2)CCN1C(=O)Cc1ccc(-c2ccccc2)cc1 (configuration not stated)	rCAG RNA binder 41.3 (no result: GRIN3A LBD mod) | rCAG binder conf 44.0 | DNA CAG counter 11.4
COc1ccc(C2=NN(c3ccc(C(=O)O)cc3)C(c3ccc(OC)c(OC)c3)C2)cc1 (configuration not stated)	rCAG RNA binder 39 | rCAG binder conf 49 | DNA CAG counter 14
O=C(Nc1ccccc1)Nc1nc(-c2ccccc2)cs1	GRIN3A LBD mod 22.9, rCAG RNA binder 43.2 | rCAG binder conf inactive | DNA CAG counter 15.1
O=C(CCc1ccc(S(=O)(=O)N2CCOCC2)cc1)N/N=C/c1ccc(O)c(O)c1O	rCAG RNA binder 40 | rCAG binder conf 46 | DNA CAG counter 16
Cc1cccc(CCNC(=O)Cn2nc(-c3ccccc3)ccc2=O)c1	none (no result: NadD inh, GRIN3A LBD mod, FAS TE block)

Source: PubChem BioAssay
